Test results from PubChem BioAssay (NCATS).
Inconclusive results are not listed. A call without a number means that no potency is given here. A number with no mark means an inactive call. Active and inactive are the calls of the source. Calls follow the shape of the dose curve; as a rule, active = well fitted curve in the direction sought with a large enough effect; inconclusive = small, poorly fitted or top-dose-only effect, or another doubt; inactive = no such curve, though single readings can be large; an effect the other way counts as inactive or inconclusive.

Legend:
[1] = system: Zika virus NS2B-NS3 protease (linked construct); test: Primary screen NINDS Rhodamine qHTS for Zika virus inhibitors (AID 1347160); also: nearly all actives have a fitted effect of over 55% in size; also: potency is read from the fitted curve at half-maximal effect
In short: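 Purified NS2B-NS3 protease with the NS2B hydrophilic domain joined by a flexible linker (25 nM) in 10 mM Tris-HCl pH 8.0, 0.01% Tween 20, preincubated 15 min at RT with compound; Rhodamine110 peptide substrate 1.5 µM; fluorescence change over 15 min; 4-parameter Hill fit.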

[2] = UWB1.289 Cancer Cell Toxicity qHTS against the NCATS CANVASS Library (AID 1347347); also: nearly all actives have a fitted effect of over 60% in size
In short: (§1)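 1000 cells/well seeded and rested 4 h at 37 °C before pin transfer of compounds in an 11-pnt series. Exposure 72 h at 37 °C/5% CO2; viability by CellTiter-Glo luminescence after 15 min at room temperature.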

[3] = Panc-1005 Cancer Cell Toxicity qHTS against the NCATS CANVASS Library (AID 1347349); also: series mostly up to about 38 µM; nearly all actives have a fitted effect of over 60% in size
In short: as §1

[4] = SW1088 Cancer Cell Toxicity qHTS against the NCATS CANVASS Library (AID 1347350); also: nearly all actives have a fitted effect of over 75% in size
In short: as §1

[5] = U-118MG Cancer Cell Toxicity qHTS against the NCATS CANVASS Library (AID 1347351)
In short: as §1

[6] = A2780 Cisplatin Sensitive Ovarian Cancer Cell Toxicity qHTS against the NCATS CANVASS Library (AID 1347353); also: nearly all actives have a fitted effect of over 60% in size
In short: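 A2780 cells, 750/well, settled 4 h at 37 °C, then treated with an 11-point compound series for 72 h. Viability was read as ATPLite luminescence after 10 min at room temperature, with bortezomib as control.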

[7] = UWB1.289-WTBRCA1 Cancer Cell Toxicity qHTS against the NCATS CANVASS Library (AID 1347354)
In short: (§2)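 Cells at 1000/well were given compound 4 h after plating in an 11-point series. Viability was read by CellTiter-Glo luminescence after 72 h at 37 degrees C.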

[8] = HEK-293 Cancer Cell Toxicity qHTS against the NCATS CANVASS Library (AID 1347355); also: series mostly up to about 46 µM; nearly all actives have a fitted effect of over 65% in size
In short: as §2

[9] = system: NAD(P)H diaphorase (Clostridium kluyveri); test: Diaphorse counterscreen qHTS: Assay Interference Panel against the NCATS CANVASS Library (AID 1347362)
In short: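 Clostridium kluyveri diaphorase in PBS with 0.01% Tween-20 was preincubated 15 min at room temperature in the dark with compounds (11-point series). Resorufin fluorescence (ex 525/20, em 598/25) was read 5 min after adding resazurin/NADH.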

[10] = KB-8-5-11 Cancer Cell Toxicity qHTS against the NCATS CANVASS Library (AID 1347364); also: nearly all actives have a fitted effect of over 75% in size
In short: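 KB-8-5-11 cells, 500/well in DMEM + 10% FBS, given compounds in an 11-point series. Incubated 72 h at 37 °C. Viability by CellTiter-Glo luminescence. Confirmation also run with 1 uM tariquidar.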

[11] = SDT Cancer Cell Toxicity qHTS against the NCATS CANVASS Library (AID 1347365); also: nearly all actives have a fitted effect of over 60% in size; also: potency is read from the fitted curve at half-maximal effect
In short: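 SDT dog glioma cells (500/well) exposed to an 11-point compound series for 72 hr at 37C, 5% CO2. Cytotoxicity read as ATP content by CellTiterGlo luminescence; bortezomib titration as control.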

[12] = target: Nuclear receptor subfamily 1 group I member 3 (Homo sapiens) (UniProt Q14994); test: qHTS for Constitutive Androstane Receptor (CAR) Antagonist screened against the NCATS CANVASS Library (AID 1347372);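 also: cells stimulated with 50 nM CITCO agonist so inhibition reflects antagonism; series mostly up to about 46 µM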
Chain of Nuclear receptor subfamily 1 group I member 3 (Homo sapiens) (Q14994 whole entry, looked up): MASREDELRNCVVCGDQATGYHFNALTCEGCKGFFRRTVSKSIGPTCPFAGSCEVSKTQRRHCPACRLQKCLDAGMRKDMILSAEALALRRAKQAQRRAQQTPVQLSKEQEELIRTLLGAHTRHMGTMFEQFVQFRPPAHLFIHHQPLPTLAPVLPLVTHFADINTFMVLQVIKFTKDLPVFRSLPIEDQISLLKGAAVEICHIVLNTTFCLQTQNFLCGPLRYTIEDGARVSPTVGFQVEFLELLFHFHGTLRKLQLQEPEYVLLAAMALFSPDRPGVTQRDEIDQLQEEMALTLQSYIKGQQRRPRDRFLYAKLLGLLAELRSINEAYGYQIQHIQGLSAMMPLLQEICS
In short: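 HepG2 cells stably carrying hCAR and a CYP2B6-2.2kb luciferase reporter were exposed to compounds plus 50 nM CITCO for 24hr at 37C. CAR activity was read by ONE-Glo luminescence, with viability measured first by CellTiter-Fluor.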

[13] = qHTS for Hypoxia signaling pathway (HIF-1) antagonists against the NCATS CANVASS Library (AID 1347374); also: nearly all actives have a fitted effect of over 60% in size; also: potency is read from the fitted curve at half-maximal effect
In short: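 HRE-bla ME-180 cells in medium with 0.5% dialyzed FBS received compounds (11-point series) plus CoCl2 (60 uM addition stock) for 17 hrs at 37C. Beta-lactamase activity read with CCF4 (405 nm ex, 460/530 nm em); CellTiter-Glo viability measured in same wells.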

[14] = DH5-alpha competent E. coli microbial cell viability qHTS against the NCATS CANVASS Library (AID 1347377); conditions: outcome: dose series up to 46.1 µM unless noted
In short: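 DH5-alpha E. coli suspension was exposed to an 11-point compound series overnight at 37 °C. Viable cells quantified by ATP luminescence (BacTiter-Glo) after 20 min at room temperature.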

[15] = qHTS for H2AX Agonists against the NCATS CANVASS Library (AID 1347378);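 also: phospho-H2AX S139 level in CHO-K1 lysates by TR-FRET emission ratio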
In short: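 CHO-K1, 1000 cells/well, o/n 37C; cpd several conc, 3 hr 37C, 0.76% DMSO; lyse 30 min RT; cryptate anti-pH2AX(S139) + d2 anti-H2AX, 24 hr RT; HTRF 665/620.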

[16] = qHTS for Activators of p53 Stress Response Pathway screened against the NCATS CANVASS Library (AID 1347388)
In short: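 p53RE-bla HCT-116 cells (4000/well) were plated 5 h at 37C, exposed to compounds for 16 h at 37C over an 11-point concentration series, then loaded with CCF4 for 2 h at room temperature; 460/530 nm emission ratio read.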

[17] = qHTS assay for small molecule disruptors of mitochondrial membrane potential screened against the NCATS CANVASS Library (AID 1347389)
In short: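 HepG2 cells (2,000/well) plated overnight, then exposed to compounds in 11-point qHTS series for 1 h at 37C before 30 min Mito-MPS dye; depolarization read as fall in red aggregate (590 nm) to green monomer (535 nm) fluorescence.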

[18] = Secretion counterscreen for inhibitors of the SERCaMP assay screened against the NCATS CANVASS Library (AID 1347390);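 also: light from luciferase secreted into medium read as a measure of general secretion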; also: potency is read from the fitted curve at half-maximal effect
In short: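 SH-SY5Y-GLuc STOP cells; 4 h attach; cpds 0.001 - 77 uM (qHTS, 11 pts), 20 h 37C/5% CO2; coelenterazine in glow buffer; luminescence, 5 s exposure.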

[19] = qHTS for activators of dead-cell proteases activity screened against the NCATS CANVASS Library (AID 1347392);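 also: luminescence from protease leaking out of membrane-damaged cells cleaving impermeant substrate; rising signal means more cytotoxicity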
In short: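 HepG2 cells (2000/well) attached 18 h at 37C, then exposed 5 h to compounds (11-point qHTS). Dead-cell protease activity read as luminescence from cell-impermeant AAF-aminoluciferin substrate after 15 min at room temperature.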

[20] = qHTS for inhibitors of Wild type Zika virus screened against the NCATS CANVASS Library (AID 1347396);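 also: ATP luminescence of surviving cells so rescue from viral cell killing; series mostly up to about 46 µM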
In short: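 Vero 766 (African green monkey) cells, 1000 per well, attached overnight, then compounds were added in an 11-point series before wild-type Zika virus infection. After 72 h at 37C, cell viability was read as CellTiter Glo luminescence.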

| SMILES | Potency [1] | Potency [2] | Potency [3] | Potency [4] | Potency [5] | Potency [6] | Potency [7] | Potency [8] | Potency [9] | Potency [10] | Potency [11] | Potency [12] | Potency [13] | outcome [14] | Potency [15] | Potency [16] | Potency [17] | Potency [18] | Potency [19] | Potency [20] |
| --- | --- | --- | --- | --- | --- | --- | --- | --- | --- | --- | --- | --- | --- | --- | --- | --- | --- | --- | --- | --- |
| CC1(C)CCC[C@]2(C)[C@@H]1CC[C@@]13C[C@@H](CC[C@H]12)C(C)(O)C3 (some centres undefined) | 44 µM (active) | inactive | inactive | inactive | inactive | inactive | inactive | inactive | inactive | inactive | inactive | inactive | inactive | inactive | inactive | inactive | inactive | inactive | inactive | inactive |
| Cc1cc(O)cc2oc(C[C@H](C)O)cc(=O)c12 | 44 µM (active) | inactive | inactive | inactive | inactive | inactive | inactive | inactive | inactive | inactive | 1.48 µM (active) | inactive | inactive | inactive | inactive | inactive | inactive | inactive | inactive | inactive |
| COc1cc(/C=C2/C(=O)N(c3ccc(O)cc3C(=O)O)[C@H](c3ccc(O)c(OC)c3)C2C(=O)Nc2ccc(O)cc2C(=O)O)ccc1O (some centres undefined) | 6.97 µM (active) | inactive | inactive | inactive | inactive | inactive | inactive | inactive | inactive | inactive | inactive | inactive | 8.38 µM (active) | inactive | inactive | inactive | inactive | inactive | inactive | inactive |
| C[C@@]12CCC[C@@](C)(C(=O)O)[C@H]1C[C@@H](O)[C@]13C[C@H]4C[C@H](O[C@@]4(C)C1)[C@@H]23 | 31.1 µM (active) | inactive | inactive | inactive | inactive | inactive | inactive | inactive | inactive | inactive | inactive | inactive | inactive | inactive | inactive | inactive | inactive | inactive | inactive | inactive |
| O=C(O)[C@@]12CO[C@@]3(O)C4CCN(CC[C@H]31)[C@H]4c1c2[nH]c2ccccc12 | inactive | inactive | inactive | inactive | inactive | inactive | inactive | inactive | inactive | inactive | inactive | inactive | inactive | inactive | inactive | inactive | inactive | inactive | inactive | inactive |
| CCC1=C2CCCN3C(=O)O[C@H]([C@H]1OC(C)=O)[C@H]23 | inactive | inactive | inactive | inactive | inactive | inactive | inactive | inactive | inactive | inactive | inactive | inactive | inactive | inactive | inactive | inactive | inactive | inactive | inactive | inactive |
| CC(O)/C=C/C1(O)C(C)(C)CC(O)CC1(C)O (centres undefined) | inactive | inactive | inactive | inactive | inactive | inactive | inactive | inactive | inactive | inactive | inactive | inactive | inactive | inactive | inactive | inactive | inactive | inactive | inactive | inactive |
| COC1C(O)C(OC(N)=O)C(Oc2ccc3c(O)c(NC(=O)c4ccc(O)c(CC=C(C)C)c4)c(=O)oc3c2C)OC1(C)C (centres undefined) | 44 µM (active) | inactive | inactive | inactive | inactive | inactive | inactive | inactive | inactive | inactive | inactive | inactive | inactive | inactive | inactive | inactive | – | 24.3 µM (active) | inactive | inactive |
| C[C@@H]1C(=O)[C@]23CC[C@H]1C[C@]21O[C@H]2C(C)(C)C=CC(=O)[C@]23COC1=O | inactive | inactive | inactive | inactive | inactive | inactive | inactive | inactive | inactive | inactive | inactive | inactive | inactive | inactive | inactive | inactive | inactive | inactive | inactive | inactive |
| CC[C@@H]1C[C@@]2(CC)OC(=O)[C@@]3(CC)OC(=O)[C@@H]1[C@@H]23 | inactive | inactive | inactive | inactive | inactive | inactive | inactive | inactive | inactive | inactive | inactive | inactive | inactive | inactive | inactive | inactive | inactive | inactive | inactive | inactive |
